In one assay the target is Albumin (Bos taurus) (UniProt P02769). Nature of the assay: bovine serum albumin binders on microarray, profiling panel, artefact control for SMM control protein annotation, biochemical, small-molecule microarray, Alexa647 label, 635/667 nm fluorescence (AID 1118).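 Note: score merges 667 nm emission intensity and signal-to-noise per printed compound spot.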 The settings on record: BSA-A647 binding, fluorescence 635 nm, higher = more signal.
Assay [1] can be described thus: small-molecule microarray binders of probe aXIP, primary screen, biochemical, NeuroSMM set, 635/667 nm fluorescence (AID 1119).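 Note: probe is the protein aXip251-270 applied at 1 µg/mL to compound-printed slides; binding of probe to printed compounds measured as 667 nm fluorescence plus signal to noise.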 Particulars: higher = more signal, called active from +8 up or from −8 down.
Assay [2] can be described thus: small-molecule binders of probe aNOTCH3, primary screen, biochemical, small-molecule microarray, 635/667 nm fluorescence (AID 1120).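 Note: probe is a biotin-tagged antibody raised against NOTCH3 rather than NOTCH3 protein; score merges spot fluorescence near 667 nm with spot signal to noise.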 Particulars: higher = more signal.
The nature of assay [3]: small-molecule binders of probe aNOTCH2, primary screen, biochemical, small-molecule microarray, 635/667 nm fluorescence (AID 1121).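 Note: score merges feature fluorescence read at 667 nm with its signal to noise.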 The settings on record: higher = more signal.
The target of assay [4] is Carbonic anhydrase 2 (Homo sapiens) (UniProt P00918). Put plainly: CAII small-molecule binders, profiling panel, biochemical, small-molecule microarray, Alexa647-labelled CAII (AID 1122). Particulars: CAII-A647 binding fluorescence, higher = more signal.
The nature of assay [5]: COS7 lysate on small-molecule microarray, probe aHis, 635 nm (AID 1123).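 Note: z-score combines 667nm fluorescence intensity with signal-to-noise per printed compound spot.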 The settings on record: COS7 cell lysate, fluorescence, higher = more signal.
A short description of assay [6]: compound binding in COS7 lysate, probe aLAP1, primary screen, cell lysate, small-molecule microarray (AID 1124).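 Note: lysate comes from COS7 cells expressing LAP1 and is applied at 0.3 µg/mL; score merges spot fluorescence near 667 nm with signal-to-noise over triplicate slides.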 Particulars: probe aLAP1, fluorescence, higher = more signal.
For the next assay, the system named is Sam68 (KHDRBS1). Nature of the assay: Sam68 small-molecule binders, primary screen, biochemical, small-molecule microarray, 635 nm fluorescence (AID 1125).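 Note: score merges 667 nm channel intensity with signal to noise over triplicate slides.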 Particulars: small-molecule microarray binding, higher = more signal.
Assay [7] concerns Chordin-like protein 2 (CHRDL2). Put plainly: CHRDL2 small-molecule binders, primary screen, biochemical, small-molecule microarray, 635 nm fluorescence (AID 1126).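 Note: printed compound slides probed with Chrdl2 protein at 4 µg/mL for 1 h at 4 C; score merges 667 nm emission intensity with signal to noise over three replicate slides.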 The settings on record: small-molecule microarray binding, fluorescence 635 nm; higher = more signal.
The target of assay [8] is Concanavalin-A (Canavalia ensiformis) (UniProt P02866). Put plainly: ConA small-molecule binders, primary screen, artefact control for SMM control protein annotation, biochemical, small-molecule microarray, Alexa647 label, 635 nm (AID 1127).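 Note: z combines 667 nm emission intensity with signal-to-noise across three replicate slides.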 The settings on record: ConA-A647 binding fluorescence, higher = more signal.
Sequence of Concanavalin-A (Canavalia ensiformis) (P02866 whole entry, looked up): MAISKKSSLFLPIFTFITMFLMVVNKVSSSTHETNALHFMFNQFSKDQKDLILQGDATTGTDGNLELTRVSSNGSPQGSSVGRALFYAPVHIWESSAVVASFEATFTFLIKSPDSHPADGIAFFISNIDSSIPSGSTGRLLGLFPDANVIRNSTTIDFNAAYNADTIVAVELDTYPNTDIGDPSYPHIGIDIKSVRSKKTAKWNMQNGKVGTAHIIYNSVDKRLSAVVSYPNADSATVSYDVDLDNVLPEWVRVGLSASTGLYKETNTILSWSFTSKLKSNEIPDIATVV

Calls of active or inactive are those of the source.

Sequence of Albumin (Bos taurus) (P02769 whole entry, looked up): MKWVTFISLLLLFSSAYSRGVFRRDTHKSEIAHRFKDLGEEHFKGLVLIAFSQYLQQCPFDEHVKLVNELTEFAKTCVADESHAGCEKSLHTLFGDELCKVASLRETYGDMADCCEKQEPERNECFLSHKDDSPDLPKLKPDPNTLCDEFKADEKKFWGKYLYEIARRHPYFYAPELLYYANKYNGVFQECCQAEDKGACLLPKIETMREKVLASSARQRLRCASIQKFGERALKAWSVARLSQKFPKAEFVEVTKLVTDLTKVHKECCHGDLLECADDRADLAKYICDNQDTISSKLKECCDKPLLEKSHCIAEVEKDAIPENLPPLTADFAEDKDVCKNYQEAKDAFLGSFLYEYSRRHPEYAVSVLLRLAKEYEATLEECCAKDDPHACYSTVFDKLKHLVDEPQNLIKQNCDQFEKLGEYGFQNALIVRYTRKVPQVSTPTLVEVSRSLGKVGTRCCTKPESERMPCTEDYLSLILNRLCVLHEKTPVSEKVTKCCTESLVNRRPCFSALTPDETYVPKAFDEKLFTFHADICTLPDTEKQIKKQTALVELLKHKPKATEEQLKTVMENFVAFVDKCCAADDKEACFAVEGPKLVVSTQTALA

In the case of `NC(=O)NCC#Cc1ccc2c(c1)[C@]1(C(=O)N2)[C@H](c2ccc(OCCO)cc2)N2[C@H](c3ccccc3)[C@H](c3ccccc3)OC(=O)[C@H]2[C@@H]1C(=O)NC[C@H](O)c1ccccc1`, the composite z-score in the assay with Albumin (Bos taurus) is 0.335; in assay [2], 0.0237; in assay [3], -0.147; in assay [4], 0.428; in [5], 0.485; in assay [6], -0.146. Further, the composite z-score in the assay on Sam68 (KHDRBS1) is -0.449; in assay [7] it was 0.0046; in assay [8], 1.03. In addition, in assay [1], the composite Z-score is 0.691 (inactive).

As for `COCCOC(=O)N1C(=O)[C@@]2(c3cc(C#Cc4ccc(OC)cc4)ccc31)[C@H](c1ccc(OCCO)cc1)N1[C@H](c3ccccc3)[C@H](c3ccccc3)OC(=O)[C@H]1[C@@H]2C(=O)NC[C@H](O)c1ccccc1`, the composite z-score amounted to 0.314 in the assay with Albumin (Bos taurus); 0.154 in assay [2]; 0.0022 in assay [3]; 0.471 in assay [4]; 0.575 in [5]; 0.511 in [6]. Moreover, the figures for the composite z-score (with Sam68 (KHDRBS1); in assay [7]; in [8]) were 1.3, 0.311 and 1.16, respectively. For the same compound, the composite Z-score in assay [1] is 0.217 (inactive).

`CC(C)C[C@@H]1NC(=O)[C@@]23C(=O)N[C@@H](Cc4ccccc4)C2[C@H](C)[C@@]2(C)O[C@H]2C3/C=C/C/C=C\CNC(=O)CNC1=O` (stereo not given in full): the composite z-score with Albumin (Bos taurus) is 0.0829; in [2], -0.0869; in assay [3], -0.14; in assay [4], 0.719; in assay [5], 0.283; in assay [6], 0.0471. Also, the figures for the composite z-score (in the assay with Sam68 (KHDRBS1); in assay [7]; in assay [8]) were 0.613, 0.322 and 0.423, respectively. The composite Z-score in assay [1] is -0.568 (inactive).

For `CCCC[C@H]1OB(O)C[C@H]2C1=C(COc1ccccc1)C[C@H]1C(=O)C=CC(=O)[C@H]12`, the composite z-score is -0.339 with Albumin (Bos taurus); -0.0333 in assay [2]; -0.0942 in [3]; -0.173 in assay [4]; -0.145 in assay [5]; -0.317 in [6]. In addition, the composite z-score worked out at 0.564 in the assay on Sam68 (KHDRBS1), 0.647 in assay [7] and 0.315 in [8]. Also, the composite Z-score in assay [1] was 0.229 (inactive).

For the compound `CN(C)CCCC[C@@H]1NC(=O)[C@@H]2C[C@H](C(=O)NCCCCCCNC(=O)CS)[C@H](c3ccc(O)cc3)N2C1=O`, the composite z-score was -0.868 in the assay with Albumin (Bos taurus); -0.0682 in [2]; -0.112 in assay [3]; 0.538 in assay [4]; 1.06 in assay [5]; 0.338 in assay [6]. Moreover, the composite z-score turned out to be 0.952 in the assay on Sam68 (KHDRBS1), 1.15 in assay [7] and 1.08 in [8]. For the same compound, the composite Z-score in assay [1] is 0.0804 (inactive).

In the case of `C[C@@H]1ON(c2ccccc2)[C@H](c2ccccc2)[C@H]1C(=O)O`, the composite z-score in the assay with Albumin (Bos taurus) was -0.189; in [2], -0.0971; in [3] it was -0.0846; in [4], 0.685; in assay [5], -0.0056; in [6], 0.361. The composite z-score in the assay with Sam68 (KHDRBS1) is 0.0005; in assay [7] it was 0.204; in assay [8], -0.0755. Besides, the composite Z-score in assay [1] was -0.107 (inactive).

Take `C=C(CCCC)/C(=C/C[C@H](OC(=O)c1ccncc1)c1ccc(OCCO)cc1)c1cnc2ccccc2c1`: the composite z-score with Albumin (Bos taurus) was 0.667; in assay [2], 0.0533; in [3] it was -0.0891; in [4] it was 0.755; in assay [5], 1.74; in assay [6], 0.111. Also, the results for the composite z-score (in the assay with Sam68 (KHDRBS1); in assay [7]; in [8]) were 1.31, 1.11 and 1.13, respectively. Further, in assay [1], the composite Z-score is -0.0072 (inactive).

Take `O=C(NCCN1CCOCC1)[C@@H]1c2ccccc2C(=O)N(Cc2ccccc2C(F)(F)F)[C@H]1c1ccc(CO)cc1`: the composite z-score in the assay with Albumin (Bos taurus) is 0.0089; in assay [2], -0.425; in assay [3], -0.108; in assay [4] it was 0.341; in assay [5], -0.0272; in assay [6], 2.49. For the same compound, the composite z-score in the assay on Sam68 (KHDRBS1) is 1.29; in assay [7], -0.93; in assay [8] it was 0.0882. Also, the composite Z-score in assay [1] is -0.141 (inactive).

In the case of `COc1ccc(C(=O)Nc2cccc(CN3C(=O)[C@]4(O[C@H](CC(=O)N5Cc6ccccc6C[C@H]5CO)[C@@H]([Si](C)(C)c5ccc(OC)cc5)[C@@H]4C)c4ccccc43)c2)cc1`, the composite z-score with Albumin (Bos taurus) was -0.513; in [2], 0.0243; in [3], -0.154; in assay [4] it was 0.288; in assay [5], 0.458; in assay [6], 0.557. Moreover, the composite z-score with Sam68 (KHDRBS1) was 1.29; in assay [7], 1.38; in [8], 0.858. In [1], the composite Z-score is -0.222 (inactive).

Regarding `C=CC[C@@]12N=C(c3ccc(OCCCO)cc3)O[C@@H]1c1ccccc1N(CCC)C2=O`, the composite z-score with Albumin (Bos taurus) was 0.727; in assay [2] it was 0.0968; in [3], -0.0617; in assay [4], 0.326; in assay [5], 2.73; in [6], -0.227. Further, the values for the composite z-score (in the assay with Sam68 (KHDRBS1); in assay [7]; in assay [8]) were 1.29, 1.24 and 1.06, respectively. Also, the composite Z-score in [1] is 0.414 (inactive).

Regarding `CCCCCC1=C2CNC(Cc3ccccc3)(C(=O)OC)C=C2C(C)C1=O` (stereo not given), the composite z-score amounted to 0.638 in the assay with Albumin (Bos taurus); 0.183 in assay [2]; 0.0878 in [3]; 0.648 in assay [4]; 2.17 in assay [5]; 0.984 in [6]. The figures for the composite z-score (in the assay on Sam68 (KHDRBS1); in assay [7]; in assay [8]) were -0.49, -1.52 and -0.86, respectively. Also, the composite Z-score in assay [1] was 0.881 (inactive).

As for `C=CCOC(=O)[C@H]1[C@@H]2C(=O)O[C@@H](c3ccccc3)[C@@H](c3ccccc3)N2[C@@H](c2ccc(OCCOC(=O)[C@@H]3C[C@@H]4C(=O)N[C@@H](CCCCNC(C)=O)C(=O)N4[C@@H]3c3cccc(OCCO)c3)cc2)[C@]12C(=O)Nc1ccccc12`, the composite z-score with Albumin (Bos taurus) was -0.623; in assay [2], 0.116; in [3], -0.0704; in assay [4], 0.501; in [5], 2.07; in [6] it was 0.352. In addition, the composite z-score was 1.29 in the assay with Sam68 (KHDRBS1), 0.751 in assay [7] and 1.2 in [8]. Also, in [1], the composite Z-score is 1.36 (inactive).

`COc1ccccc1CN1C(=O)c2ccccc2[C@](Cc2ccccc2I)(C(=O)NCC(C)C)[C@@H]1c1ccc(CO)cc1`: the composite z-score with Albumin (Bos taurus) is -0.133; in assay [2], -0.0693; in [3] it was -0.0241; in assay [4], 0.542; in assay [5], 1.97; in [6] it was 0.675. For the same compound, the results for the composite z-score (in the assay with Sam68 (KHDRBS1); in assay [7]; in assay [8]) were 0.781, -0.483 and 0.792, respectively. Moreover, in [1], the composite Z-score is 0.688 (inactive).

Source of the values: PubChem BioAssay.
